Laboratory results taken from PubChem BioAssay (NCATS).
Where “and” joins values, the source holds several entries; their conditions need not be identical. Equal values may be shown once. Results filed as inconclusive are left out. Entries that show only a call come without a potency. Calls of active or inactive are those of the source. Unless noted, calls come from the whole dose curve; as a rule, active = well fitted curve in the direction sought with a large enough effect; inconclusive = small, poorly fitted or top-dose-only effect, or another doubt; inactive = no such curve, though single readings can be large; an effect the other way counts as inactive or inconclusive.

Experiments:
[1] = Cellular Toxicity (caspase-3) BJ (AID 658);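 note: cells exposed to compound for 16 hours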
In short: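 Plated BJ cells (1000/well) rested 5 hr, received compound for 16 hr at 37 °C, then Caspase-Glo 3/7 reagent for 1 hr at room temperature before luminescence reading.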

[2] = qHTS assay for small molecule agonists of the antioxidant response element (ARE) signaling pathway (AID 651741; active = well fitted activation curve with a large enough effect in the signal ratio; the % refers to the signal ratio; note: potency is the fitted concentration of half-maximal effect)
In short: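 Beta-lactamase reporter expression driven by the antioxidant response element in HepG2 cells was detected by fluorescence with LiveBLAzer B/G FRET substrate (2 h, room temperature) following 16 h compound treatment at 37 C.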

[3] = qHTS assay for small molecule activators of the nuclear factor-kappa B (NF-kB) signaling pathway (AID 651749; active = well fitted activation curve with a large enough effect in the signal ratio; the % refers to the signal ratio); conditions: NF-kB-bla ME-180 cells, beta-lactamase FRET ratio, 16 h; stronger effect = higher value
In short: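 Beta-lactamase reporter expression, controlled by NF-kB response elements in ME-180 cells, was quantified fluorometrically via FRET disruption; cells at 2,000/well had been incubated with 23 nL test compound for 16 hr.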

[4] = qHTS assay to identify small molecules that stimulate interleukin-8 (IL-8) secretion (AID 651758; active = well fitted activation curve with a large enough effect in the signal ratio; the % refers to the signal ratio; note: potency is the fitted concentration of half-maximal effect)
In short: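 Quantitative HTS in THP-1 monocytic cells at 2000 cells per well, with 16 hrs compound incubation at 37 C. IL-8 in the medium was then quantified by HTRF immunoassay, read after 1-3 hrs at room temperature.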

[5] = qHTS profiling for inhibitors of Plasmodium falciparum proliferation (AID 504749); note: nearly all actives have a fitted effect of over 60% in size; conditions: P. falciparum in erythrocytes, SYBR Green DNA, 72 h, at 28.7 µM (top of the series)
In short: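 Fluorescence of SYBR Green-bound parasite DNA, read at 485/535 nm, served as the growth measure. Infected erythrocytes were cultured with compound 72 h; artemisinin (0.29 uM) and DMSO wells defined the normalization range.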

[6] = Cell Viability - LYMP2-001 (AID 921); note: nearly all actives have a fitted effect of over 70% in size
In short: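 qHTS, 1536-well; lymphoblastoid cells, 24 hr compound, 37 C; ATP by CellTiter-Glo, 30 min RT; luminescence; Hill-fit AC50.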

[7] = Cell Viability - LYMP2-014 (AID 983); note: nearly all actives have a fitted effect of over 50% in size
In short: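 2500 cells/well, 5 hr 37 C; cpd 24 hr 37 C, complete medium; CellTiter-Glo 30 min RT, luminescence; ATP loss = toxicity; AC50 via Hill eqn; tetraoctylammonium bromide positive control.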

[8] = target: Bile acid receptor (Homo sapiens) (UniProt Q96RI1); assay: qHTS assay for small molecule antagonists of farnesoid X receptor signaling (AID 588526; calls by dose curve)
Chain of Bile acid receptor (Homo sapiens) (Q96RI1 whole entry, looked up): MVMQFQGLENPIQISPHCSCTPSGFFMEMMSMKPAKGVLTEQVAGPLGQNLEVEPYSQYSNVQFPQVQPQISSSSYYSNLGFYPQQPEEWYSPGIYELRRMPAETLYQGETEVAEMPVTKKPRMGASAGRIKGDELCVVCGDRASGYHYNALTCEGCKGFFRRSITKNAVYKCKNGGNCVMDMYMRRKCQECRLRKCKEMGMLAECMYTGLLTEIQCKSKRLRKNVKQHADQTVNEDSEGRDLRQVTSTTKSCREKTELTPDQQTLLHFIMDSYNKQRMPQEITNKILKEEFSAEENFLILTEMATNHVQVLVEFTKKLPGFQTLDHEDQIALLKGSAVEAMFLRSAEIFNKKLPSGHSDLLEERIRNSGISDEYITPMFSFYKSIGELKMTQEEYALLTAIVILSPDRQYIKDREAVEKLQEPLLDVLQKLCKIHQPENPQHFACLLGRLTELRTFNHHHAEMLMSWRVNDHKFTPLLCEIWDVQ
In short: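 Concentration-response titrations were fitted to the Hill equation for half-maximal inhibition and maximal response, with data normalised to 50 uM chenodeoxycholic acid and DMSO control wells. Cells: FXR-UAS-bla HEK293T, dialyzed FBS.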

[9] = target: Glucocorticoid receptor (Homo sapiens) (UniProt P04150); assay: qHTS assay for small molecule antagonists of glucocorticoid receptor signaling (AID 588533; active = well fitted inhibition curve with a large enough effect in the signal ratio, with a control signal flat, not every such curve was filed as active; the % refers to the signal ratio;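 note: cells stimulated with 2 nM dexamethasone as agonist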; note: potency is the fitted concentration of half-maximal effect)
Chain of Glucocorticoid receptor (Homo sapiens) (P04150 whole entry, looked up): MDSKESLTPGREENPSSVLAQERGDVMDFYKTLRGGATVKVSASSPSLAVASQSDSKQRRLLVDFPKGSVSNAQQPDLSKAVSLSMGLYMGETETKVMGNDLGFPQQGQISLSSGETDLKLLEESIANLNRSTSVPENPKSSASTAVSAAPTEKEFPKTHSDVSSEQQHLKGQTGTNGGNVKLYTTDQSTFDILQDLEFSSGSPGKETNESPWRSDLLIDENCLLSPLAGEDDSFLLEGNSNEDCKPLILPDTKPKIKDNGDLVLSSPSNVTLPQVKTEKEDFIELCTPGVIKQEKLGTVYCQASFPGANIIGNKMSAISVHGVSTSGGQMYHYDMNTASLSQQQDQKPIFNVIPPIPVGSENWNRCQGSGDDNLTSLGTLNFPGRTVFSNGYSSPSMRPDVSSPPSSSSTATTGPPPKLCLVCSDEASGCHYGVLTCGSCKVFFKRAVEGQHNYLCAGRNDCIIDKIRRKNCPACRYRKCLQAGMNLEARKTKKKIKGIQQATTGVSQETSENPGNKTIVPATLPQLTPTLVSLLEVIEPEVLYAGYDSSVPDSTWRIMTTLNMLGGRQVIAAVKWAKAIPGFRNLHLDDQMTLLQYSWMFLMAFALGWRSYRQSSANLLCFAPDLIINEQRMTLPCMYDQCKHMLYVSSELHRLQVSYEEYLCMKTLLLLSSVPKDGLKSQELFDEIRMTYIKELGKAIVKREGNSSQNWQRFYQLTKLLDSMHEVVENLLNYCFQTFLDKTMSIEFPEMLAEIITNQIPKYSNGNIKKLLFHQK
In short: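 Antagonist-mode qHTS: compound titrations added to GRE-bla HeLa cells, then dexamethasone 2 nM final; 18 h, 37 C. CCF4 FRET fluorescence normalized to dexamethasone and DMSO; IC50 from Hill fit.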

[10] = qHTS assay for small molecule antagonists of peroxisome proliferator-activated receptor delta signaling (AID 588535; active = well fitted inhibition curve with a large enough effect in the signal ratio, with a control signal flat, not every such curve was filed as active; the % refers to the signal ratio; note: potency is the fitted concentration of half-maximal effect;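 for max response: cells co-treated with a PPAR-delta agonist as stimulator during compound exposure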); conditions: HEK293T PPARd-UAS-bla, beta-lactamase FRET ratio, 18 h; 460 nm channel
In short: (§1)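 Compounds tested in titration on PPAR-delta-UAS-bla HEK293T cells grown in charcoal/dextran-stripped serum (2%); beta-lactamase activity read via CCF4 emission at 460 and 530 nm.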

[11] = target: Peroxisome proliferator-activated receptor delta (Homo sapiens) (UniProt Q03181); assay: as above
Chain of Peroxisome proliferator-activated receptor delta (Homo sapiens) (Q03181 whole entry, looked up): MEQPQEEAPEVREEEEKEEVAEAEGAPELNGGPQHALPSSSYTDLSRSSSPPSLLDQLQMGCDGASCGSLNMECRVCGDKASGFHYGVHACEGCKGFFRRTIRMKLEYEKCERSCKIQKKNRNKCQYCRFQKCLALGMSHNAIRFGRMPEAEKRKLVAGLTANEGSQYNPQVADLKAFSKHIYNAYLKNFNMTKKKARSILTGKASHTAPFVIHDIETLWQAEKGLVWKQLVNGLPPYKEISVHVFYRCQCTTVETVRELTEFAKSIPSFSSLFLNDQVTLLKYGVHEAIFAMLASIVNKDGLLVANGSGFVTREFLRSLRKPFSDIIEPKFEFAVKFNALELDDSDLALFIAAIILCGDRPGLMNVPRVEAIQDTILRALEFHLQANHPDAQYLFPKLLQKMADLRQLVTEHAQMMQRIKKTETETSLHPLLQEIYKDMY
In short: as §1

[12] = target: Peroxisome proliferator-activated receptor gamma (Homo sapiens) (UniProt P37231); assay: qHTS assay for small molecule antagonists of peroxisome proliferator-activated receptor gamma signaling (AID 588537; active = well fitted inhibition curve with a large enough effect in the signal ratio, with a control signal flat, not every such curve was filed as active; the % refers to the signal ratio;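 note: reporter cells co-stimulated with 50 nM rosiglitazone agonist during compound treatment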)
Chain of Peroxisome proliferator-activated receptor gamma (Homo sapiens) (P37231 whole entry, looked up): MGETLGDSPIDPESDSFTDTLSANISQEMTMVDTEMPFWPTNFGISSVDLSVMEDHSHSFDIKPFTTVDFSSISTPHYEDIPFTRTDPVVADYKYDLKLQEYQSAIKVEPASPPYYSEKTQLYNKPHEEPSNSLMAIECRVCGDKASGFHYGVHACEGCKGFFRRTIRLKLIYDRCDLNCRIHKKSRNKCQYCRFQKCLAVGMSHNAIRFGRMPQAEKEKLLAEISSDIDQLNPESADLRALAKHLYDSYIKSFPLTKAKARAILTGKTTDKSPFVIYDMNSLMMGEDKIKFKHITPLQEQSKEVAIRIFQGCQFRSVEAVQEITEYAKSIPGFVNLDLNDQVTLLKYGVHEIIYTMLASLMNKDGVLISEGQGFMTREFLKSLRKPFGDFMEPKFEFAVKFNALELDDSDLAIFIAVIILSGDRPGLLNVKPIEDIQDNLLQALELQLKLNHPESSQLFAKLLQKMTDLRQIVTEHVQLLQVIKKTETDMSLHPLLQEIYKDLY
In short: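 HEK293 cells, PPAR-gamma-UAS-bla, 3000/well. Pre-incubation 6-6.5 h, 37 C. Compound titration with rosiglitazone 50 nM final, 16 h. CCF4 dye, 2 h RT, dual-emission fluorescence.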

[13] = qHTS assay for cell viability of HEK293 cells (AID 743288); conditions: ATP luminescence (CellTiter-Glo), 18 h; max response: stronger effect = lower value; note: nearly all actives have a fitted effect of over 50% in size
In short: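 Quantitative high-throughput screen: compounds were pinned onto parental HEK293 cells (2,000 per well) after a minimum 5 h settling at 37 C, incubated 18 h at 37 C, and intracellular ATP measured by luciferase luminescence.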

[14] = Cell Viability - LYMP2-005 (AID 967)
In short: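 qHTS viability screen in LYMP2-005 cells: 24 h at 37 C with compound, ATP luminescence via CellTiter-Glo, AC50 from Hill curves.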

[15] = Cell Viability - LYMP1-002 - Assay at 24 hr (AID 993)
In short: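 CellTiter-Glo luminescence (intracellular ATP) after 24 h compound exposure, 37 C, in LYMP1-002 human lymphoblastoid cells; decreased ATP taken as cytotoxicity. AC50 from standard Hill fit of concentration-response curves.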

[16] = Cell Viability - LYMP2-020 (AID 986); note: nearly all actives have a fitted effect of over 55% in size; note: potency is the fitted concentration of half-maximal effect
In short: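 qHTS, 2500 cells/well; 5 hr then 24 hr compound exposure, 37 C; CellTiter-Glo luminescence after 30 min RT; ATP decrease taken as cytotoxicity; AC50 via Hill equation; tetraoctylammonium bromide positive control.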

[17] = Cell Viability - LYMP2-023 (AID 975);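 note: cells exposed to compound for 24 hours at 37 °C; nearly all actives have a fitted effect of over 55% in size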; note: potency is the fitted concentration of half-maximal effect
In short: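 CellTiter-Glo luminescence after 30 min at room temperature; decrease in intracellular ATP reflects toxicity. Cells: human lymphoblastoid line, 2500/well, 24 hr compound exposure at 37 C. AC50 fitted to standard Hill equation from concentration-response.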

With `S=C1NC=NC2N=CNC12` (centres undefined) the outcome [1] was “inactive”, the Potency [2] was 23.7 µM (active) and the activation [3] was 1.89% (inactive). For the same molecule, the Potency [4] was 42.2 µM (active), the activity, negative = inhibition ([5]; parasite line A) was -17.9% (inactive) and the activity, negative = inhibition ([5]; parasite line B) was -14.3% (inactive).

In the case of `COC(=O)c1ccc(C=O)cc1`, the Potency [6] is reported as “inactive”, the Potency [7] is reported as “inactive” and the outcome [8] is reported as “inactive”. The Potency [9] was “inactive”, the max response [10] was 6.11% and 19.8% and the Potency [11] was “inactive”. For the same molecule, the outcome [12] was “inactive”, the Potency [2] was “inactive” and the activation [3] was -1.54% (inactive). The max response [13] was -15.6% (inactive) and -6.77% (inactive).

With `CCO` the Potency [14] was “inactive”, the Potency [15] was “inactive” and the outcome [8] was “inactive”. For the same molecule, the Potency [9] was “inactive”, the max response [10] was -20.9% and the Potency [11] was “inactive”. For the same molecule, the outcome [12] was “inactive”, the Potency [2] was “inactive” and the activation [3] was -0.227% (inactive). The Potency [4] was “inactive” and the max response [13] was 8.81% (inactive).

With `Clc1cc(Cl)c(Cl)c(Cl)c1Cl` the outcome [1] was “inactive”, the Potency [14] was “inactive” and the Potency [7] was “inactive”. The Potency [16] was “inactive”, the Potency [9] was “inactive” and the Potency [2] was “inactive”. For the same molecule, the Potency [4] was “inactive”.

With `CCCCOCCO` the outcome [1] was “inactive”, the Potency [15] was “inactive” and the outcome [8] was “inactive”. The Potency [9] was “inactive”, the max response [10] was 1.73% and 13.5% and -16.7% and the Potency [11] was “inactive”. The outcome [12] was “inactive”, the Potency [2] was “inactive” and the activation [3] was 0.401% (inactive) and -0.541% (inactive) and 0.482% (inactive). For the same molecule, the Potency [4] was “inactive”.

With `O=NO` the outcome [1] was “inactive”, the Potency [14] was “inactive” and the Potency [15] was “inactive”. The max response [10] was 3.13% and -3.55%, the Potency [11] was “inactive” and the outcome [12] was “inactive”. For the same molecule, the activation [3] was -0.475% (inactive) and 1.4% (inactive), the Potency [4] was “inactive” and the max response [13] was 0.172% (inactive) and -0.275% (inactive).

With `CN(C)C=O` the Potency [14] was “inactive”, the Potency [7] was “inactive” and the outcome [8] was “inactive”. For the same molecule, the outcome [12] was “inactive”, the Potency [2] was “inactive” and the activation [3] was 0.506% (inactive) and -0.104% (inactive) and -1.7% (inactive). The Potency [4] was “inactive”.

With `Cc1ccccc1C` the Potency [6] was “inactive”, the Potency [14] was “inactive” and the Potency [15] was “inactive”. For the same molecule, the Potency [9] was “inactive”, the max response [10] was -3.07% and -4.26% and the Potency [11] was “inactive”. The Potency [2] was “inactive” and the activation [3] was -0.0827% (inactive) and -0.301% (inactive).

With `Cc1cccc([N+](=O)[O-])c1C` the Potency [14] was “inactive”, the max response [10] was -14.5% and -6.43% and the Potency [11] was “inactive”. The outcome [12] was “inactive”, the Potency [2] was “inactive” and the activation [3] was -0.813% (inactive) and -0.315% (inactive). The Potency [4] was “inactive” and the max response [13] was -3.29% (inactive) and 4.27% (inactive).

In the case of `c1ccc2c(c1)[nH]c1ccccc12`, the outcome [1] is reported as “inactive”, the Potency [6] is reported as “inactive” and the Potency [16] is reported as “inactive”. For the same molecule, the Potency [9] was “inactive”, the max response [10] was -0.442% and 48.8% and the Potency [11] was “inactive”. The outcome [12] was “inactive” and the Potency [2] was “inactive”.

With `OCCNCCO` the Potency [6] was “inactive”, the Potency [16] was “inactive” and the Potency [15] was “inactive”. The Potency [9] was “inactive”, the max response [10] was 0.125% and 53.2% and the Potency [11] was “inactive”.

For `O=C(O)c1cc(O)c2c(c1)[C@H]([C@H]1c3cc(C(=O)O)cc(O)c3C(=O)c3c(O[C@@H]4OC(CO)C(O)C(O)C4O)cccc31)c1cccc(O[C@@H]3OC(CO)C(O)C(O)C3O)c1C2=O` (some centres undefined), the activity, negative = inhibition ([5]; parasite line A) was -10% (inactive) and the activity, negative = inhibition ([5]; parasite line B) was -4.26% (inactive).

For `C=CCOC(=O)c1ccccc1C(=O)OCC=C`, the Potency [6] was “inactive”, the Potency [14] was “inactive” and the Potency [17] was “inactive”. The Potency [7] was “inactive”, the outcome [8] was “inactive” and the outcome [12] was “inactive”. For the same molecule, the activation [3] was -0.29% (inactive) and -0.27% (inactive).

In the case of `Clc1cc(Cl)c(Cl)cc1Cl`, the outcome [1] is reported as “inactive”, the Potency [14] is reported as “inactive” and the Potency [7] is reported as “inactive”. The Potency [16] was “inactive”, the Potency [9] was “inactive” and the max response [10] was 10.3% and -6.5%. For the same molecule, the Potency [11] was “inactive”, the outcome [12] was “inactive” and the Potency [2] was “inactive”. The activation [3] was 0.515% (inactive) and -2% (inactive) and the max response [13] was 3.48% (inactive) and -4.31% (inactive).

With `CCCCCCCCOC(=O)c1cc(O)c(O)c(O)c1` the max response [10] was -19.5%, the Potency [11] was “inactive” and the outcome [12] was “inactive”. For the same molecule, the Potency [2] was “inactive”.

With `O=[N+]([O-])c1cccc(Cl)c1Cl` the Potency [14] was “inactive”, the Potency [17] was “inactive” and the Potency [15] was “inactive”. For the same molecule, the outcome [8] was “inactive”, the Potency [9] was “inactive” and the max response [10] was -5.68% and -3.79%. The Potency [11] was “inactive”, the outcome [12] was “inactive” and the Potency [2] was “inactive”. For the same molecule, the Potency [4] was “inactive” and the max response [13] was -3.06% (inactive) and -4.76% (inactive).

For `C=CC(=O)OCCOCCOCCOCCOC(=O)C=C`, the Potency [17] was 25.1 µM (active) and 31.6 µM (active), the Potency [16] was 12.6 µM (active) and 15.8 µM (active) and the Potency [9] was 39.8 µM (active). The max response [10] was -103%, the Potency [11] was 28.2 µM (active) and the Potency [2] was 42.2 µM (active) and 37.6 µM (active).

For `C=Cc1ccccc1Cl`, the Potency [7] was “inactive”, the Potency [16] was “inactive” and the outcome [8] was “inactive”. For the same molecule, the Potency [9] was “inactive”, the max response [10] was -3.33% and the Potency [11] was “inactive”. The Potency [2] was “inactive”, the activation [3] was -1.19% (inactive) and the Potency [4] was “inactive”. The max response [13] was 6.21% (inactive).

For `COCC(=O)O`, the Potency [16] was “inactive”, the Potency [9] was “inactive” and the max response [10] was 5.18% and 13.7%. The Potency [11] was “inactive”, the outcome [12] was “inactive” and the Potency [2] was “inactive”. For the same molecule, the activation [3] was 0.0746% (inactive) and -0.444% (inactive) and the max response [13] was -1.06% (inactive) and 2.91% (inactive).
